PubChem BioAssay AID624331 (National Center for Advancing Translational Sciences (NCATS), 2012)
Records with an inconclusive call do not appear. Unmarked numbers belong to inactive results. The call rests on the fitted dose curve; in most records, active means well fitted activation curve with a large enough effect; inconclusive means small, poorly fitted or top-dose-only effect; inactive means no such curve, though single readings can be large or run the other way.

Assay: qHTS assay for re-activators of p53 using a Luc reporter: Hit Validation with no p53 Expressed; further: 0% is about no effect
Settings: p53-null cells, luciferase reporter counter-screen; series mostly up to 46.1 µM; activity change, positive = activation: at the top concentration
In short: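 Without p53 expression, cells (1000/well, Opti-MEM + 10% FBS) were exposed 24 h at 37 deg C to compounds in a 1:5 series from 10 mM stock (top 46.1 µM in well). Luminescent signal read 10 min after Amplite addition; actives flag unspecific activation.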

Row | SMILES | activity change, positive = activation [%]
1 | C=CCOc1c(Br)cc(CNCCCN2CCOCC2)cc1OC | -42.5
2 | Cc1cc(Oc2ccccc2)nc(-c2ccccc2O)n1 | -8.39
3 | Cc1ccc(C(C)C)c(OCc2ccc(C(=O)N/N=C/c3ccc(O)cc3O)cc2)c1 | -41.7
4 | CC(C)(C)c1cc(-n2ccnc2)n2ncc(-c3ccc(Cl)cc3)c2n1 | 27.1
5 | COc1ccccc1Oc1c(C)oc2c(CN(C)C)c(O)ccc2c1=O | -5.95
6 | COCCn1c(SCC(=O)c2c(N)n(C3CC3)c(=O)[nH]c2=O)nnc1-c1cccc(C)c1 | -44.6
7 | COCCCN=C(c1ccco1)n1c(=S)nc(-c2ccco2)n(CCCOC)c1=S | 6.18
8 | N#Cc1c(NC(=O)/C=C/c2ccco2)sc2c1CCCC2 | 13
9 | Cc1cc(C(=O)COc2ncnc3sccc23)c(C)n1C1CC1 | -19.7
10 | O=C(Nc1cccnc1)c1ccc([N+](=O)[O-])s1 | -52.7
11 | COC(=O)c1ccc(-c2nc(-c3cccs3)no2)cc1 | -36
12 | O=C(/C=C/Nc1ccc(F)cc1F)c1cccs1 | 26.9
13 | CS(=O)(=O)n1nc(-c2ccccc2)nc1NCc1ccco1 | 6.95
14 | COc1ccc(-c2nsc3c(N4CCCC4)ncnc23)cc1 | -13.9
15 | O=C(NC(=S)Nc1nc2ccccc2s1)c1ccco1 | -0.197
16 | O=C(O)c1ccc(N/N=C/c2ccc3ncccc3c2)cc1 | -33.2
17 | Cc1ccc(CNc2cc(C(=O)O)ccc2Cl)s1 | 86
18 | Nc1nonc1-n1nnc(C(=O)N/N=C/c2ccc(OCc3cccc(Cl)c3)cc2)c1CN1CCCCC1 | 56.6
19 | Cc1ccc(NC(=S)NCC2CCCO2)c(OC(F)F)c1 (centres undefined) | -4.01
20 | COc1ccc(-n2c(C)cc(C(=O)COc3ccc(C)nc3[N+](=O)[O-])c2C)cc1 | -28.6

Row | SMILES | activity change, positive = activation [%]
21 | O=C(Cc1ccccc1)Nc1ccc(NC(=O)c2cccnc2)cc1 | -13.4
22 | O=C(COc1ccc(F)cc1Cl)NC1CCCCCC1 | 87.9
23 | Cc1nonc1NCn1nnc2ccccc21 | 2.44
24 | O=C(NNC(=O)C1CCCO1)c1ccccc1Cl (centres undefined) | -10.1
25 | Oc1cccc2c(NC(=S)Nc3ccc(OC(F)F)cc3)cccc12 | -10.6
26 | COCCN(Cc1cn[nH]c1-c1ccc2cc(OC)ccc2c1)C(C)C | -2.86
27 | COc1ccc(/C(C)=N/Nc2nccnc2Cl)cc1 | -19.3
28 | CN(c1ccc(C(=O)COC(=O)C2CC2)cc1)S(C)(=O)=O | -4.32
29 | Cc1cc(-c2nnc(SCc3ccccn3)o2)no1 | -18
30 | Cc1nnc2n(c1=O)N=C(c1ccc(Cl)cc1)CS2 | 32.4
31 | O=C(NCCOc1ccccc1F)c1cc(F)c(F)cc1Cl | 31.2
32 | COCC(C)NC(=O)C1CC(=O)N(c2ccc(C)cc2)C1 (centres undefined) | -10.8
33 | COc1cc(NC(=O)CSCc2ccc(Cl)cc2)c(C(=O)O)cc1OC | -44
34 | O=C(N/N=C\c1cc(Cl)ccc1O)c1ccc(S(=O)(=O)N2CCCCC2)cc1 | -22.2
35 | Nc1c(C(=O)CSc2nc3ccccc3o2)c(=O)[nH]c(=O)n1C1CC1 | -8.39
36 | COc1cc(NC(=O)CN2CCCCC2)c(C)cc1[N+](=O)[O-] | 26.6
37 | Clc1cccc(N/N=C(\Cc2nc3ccccc3[nH]2)c2ccccc2)c1 | -3.28
38 | CCN1C(=O)C(=O)N(CC(=O)c2cc(C)n(C3CC3)c2C)C1=O | 50
39 | CCOc1cccc(-c2c(C(=O)N/N=C(\C)c3ccccn3)nnn2-c2nonc2N)c1 | -29.5
